BAZ2B inh – BAZ2B (human) inhibition. Q9UIF8. AlphaScreen BAZ2B-H3K14Ac peptide displacement. Potency, µM (titrated, usually from 114 µM), without a hit: at the top dose activity change, negative = inhibition, most hits filed as inhibitors. actives 4.4% (n = 360,000). AID 504333; also: % is scaled to controls: 0 for no effect and ±100 for the full control effect; nearly all actives have a fitted effect of over 60% in size
Target sequence (Q9UIF8 whole entry, looked up): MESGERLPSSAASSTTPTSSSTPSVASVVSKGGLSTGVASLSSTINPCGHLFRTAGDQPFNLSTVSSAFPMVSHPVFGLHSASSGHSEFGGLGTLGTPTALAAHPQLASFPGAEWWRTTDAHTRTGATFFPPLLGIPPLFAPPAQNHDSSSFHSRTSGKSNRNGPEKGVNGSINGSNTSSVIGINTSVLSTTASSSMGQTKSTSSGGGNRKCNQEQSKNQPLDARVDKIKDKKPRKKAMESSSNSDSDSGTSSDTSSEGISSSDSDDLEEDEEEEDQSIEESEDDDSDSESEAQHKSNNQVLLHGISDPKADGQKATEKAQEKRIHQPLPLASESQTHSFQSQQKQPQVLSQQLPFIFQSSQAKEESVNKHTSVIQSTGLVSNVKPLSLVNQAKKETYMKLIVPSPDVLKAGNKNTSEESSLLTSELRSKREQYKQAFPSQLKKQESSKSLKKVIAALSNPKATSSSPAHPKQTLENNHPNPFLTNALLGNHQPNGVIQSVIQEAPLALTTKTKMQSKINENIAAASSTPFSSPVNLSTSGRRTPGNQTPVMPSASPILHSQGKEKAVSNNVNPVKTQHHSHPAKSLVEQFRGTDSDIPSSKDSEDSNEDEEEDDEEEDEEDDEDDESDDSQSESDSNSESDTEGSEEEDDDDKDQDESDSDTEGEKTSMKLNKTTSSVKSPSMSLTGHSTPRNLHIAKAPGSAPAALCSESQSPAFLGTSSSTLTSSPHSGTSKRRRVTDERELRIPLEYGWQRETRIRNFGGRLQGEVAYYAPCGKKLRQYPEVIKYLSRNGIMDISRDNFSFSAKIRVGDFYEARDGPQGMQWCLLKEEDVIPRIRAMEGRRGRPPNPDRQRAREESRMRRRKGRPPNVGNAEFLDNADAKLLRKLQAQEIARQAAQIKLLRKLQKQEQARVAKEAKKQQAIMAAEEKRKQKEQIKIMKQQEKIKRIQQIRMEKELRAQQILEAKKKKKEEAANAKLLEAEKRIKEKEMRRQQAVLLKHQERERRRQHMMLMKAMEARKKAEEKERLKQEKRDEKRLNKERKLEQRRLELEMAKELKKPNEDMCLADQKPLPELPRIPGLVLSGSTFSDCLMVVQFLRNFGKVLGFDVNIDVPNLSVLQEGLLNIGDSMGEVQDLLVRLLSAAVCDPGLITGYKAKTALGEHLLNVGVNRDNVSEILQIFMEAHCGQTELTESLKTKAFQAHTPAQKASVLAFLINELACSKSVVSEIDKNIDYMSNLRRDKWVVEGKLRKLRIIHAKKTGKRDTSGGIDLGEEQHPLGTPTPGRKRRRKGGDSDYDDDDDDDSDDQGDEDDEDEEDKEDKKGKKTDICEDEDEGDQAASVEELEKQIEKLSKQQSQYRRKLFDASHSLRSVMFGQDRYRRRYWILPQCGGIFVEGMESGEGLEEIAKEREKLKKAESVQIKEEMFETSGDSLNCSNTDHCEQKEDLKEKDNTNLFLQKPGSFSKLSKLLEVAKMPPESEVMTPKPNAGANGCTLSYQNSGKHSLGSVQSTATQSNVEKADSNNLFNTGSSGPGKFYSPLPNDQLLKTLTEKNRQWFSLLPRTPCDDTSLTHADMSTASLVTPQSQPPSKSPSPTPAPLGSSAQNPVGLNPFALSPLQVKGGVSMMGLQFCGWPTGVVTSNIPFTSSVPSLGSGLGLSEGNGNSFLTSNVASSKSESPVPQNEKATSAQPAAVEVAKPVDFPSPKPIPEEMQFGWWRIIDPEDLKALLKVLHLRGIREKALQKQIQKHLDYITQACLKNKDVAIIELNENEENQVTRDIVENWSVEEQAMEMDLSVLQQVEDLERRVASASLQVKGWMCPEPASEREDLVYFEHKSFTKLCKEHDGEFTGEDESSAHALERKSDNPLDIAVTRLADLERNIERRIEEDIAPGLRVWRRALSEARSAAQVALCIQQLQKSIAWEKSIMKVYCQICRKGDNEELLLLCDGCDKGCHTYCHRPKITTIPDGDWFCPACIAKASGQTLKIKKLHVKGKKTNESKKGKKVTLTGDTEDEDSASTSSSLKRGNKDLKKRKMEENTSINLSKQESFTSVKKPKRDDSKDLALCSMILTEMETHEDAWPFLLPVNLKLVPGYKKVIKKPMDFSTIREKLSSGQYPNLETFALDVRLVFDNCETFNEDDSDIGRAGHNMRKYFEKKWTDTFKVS
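AlphaScreen displacement of biotin-H3(5-23)K14Ac peptide (50 nM final) from BAZ2B (50 nM final) in PBS pH 7.4, 0.01% Tween-20; complex preformed 30 min RT, then compounds (top 110 uM) 30 min RT, beads 20 min dark.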
HP1b binding inh – blocks HP1-beta chromodomain binding to methylated histone tails | Potency, µM (titrated, usually from 114 µM), for inactives: at the highest dose activity change, negative = inhibition, actives largely listed as inhibitors | actives 0.56% (n = 390,000) | AlphaScreen HP1-beta / biotin-H3K9me3 peptide binding | AID 540317; also: nearly all actives have a fitted effect of over 70% in size
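AlphaScreen: HP1-beta (50 nM) preformed 30 min with biotin-H3(1-18)K9me3 peptide (50 nM) in PBS pH 7.4, 0.01% Tween-20. Compound added for 30 min at RT, then streptavidin donor/nickel chelate acceptor beads (10 ug/mL) for 30 min.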
JMJD2A Tudor – blocks the human JMJD2A Tudor domain; O75164; Potency, µM (highest dose often 114 µM), for inactives: at the highest dose activity change, negative = inhibition, most hits filed as inhibitors; AlphaScreen JMJD2A-Tudor / H3K4me3 peptide binding; actives 4.4% (n = 390,000); AID 504339; also: % is scaled to controls: 0 for no effect and ±100 for the full control effect; nearly all actives have a fitted effect of over 50% in size
GLS inhibitor – blocks human kidney-isoform glutaminase activity | GLS enzymatic activity, qHTS titration | actives 0.21% (n = 410,000) | Potency, µM (doses to about 45.5 µM), for inactives: at the top dose activity change, negative = inhibition, actives largely listed as inhibitors | O94925 | AID 624170; also: % is scaled to controls: 0 for no effect and ±100 for the full control effect
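Read-out is an Amplex red fluorescence increase coupled through glutamate oxidase and HRP, measured before and after 30 min room-temperature incubation. hKGA is in 45 mM KH2PO4 (pH 8.2) with 0.02% Tween-20; glutamine added as 1mM solution.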
G9a block – G9a (human) methyltransferase inhibition. AID 504332. actives 8.8% (n = 350,000). G9a H3K9 monomethylation, AlphaScreen, 2 h. Potency, µM (doses to about 102 µM), for inactives: top-dose activity, negative = inhibition, actives largely listed as inhibitors; also: % is scaled to controls: 0 for no effect and ±100 for the full control effect; nearly all actives have a fitted effect of over 75% in size
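Chemiluminescent proximity detection of H3K9 monomethylation, read after 10 min bead incubation in the dark. Reaction: 20 nM G9a, 500 nM biotin-H3K9 peptide, 20 uM SAM cofactor, 2 h, room temperature, following 15 min enzyme-compound preincubation.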
Numbers without * were called inactive; ! = not confirmed by another sample; [ ] = another dose, or the depositor's remark. Only some compounds are listed: those with a hit (about 10% of all), similar ones and a draw of the others. Calls follow the shape of the dose curve; as a rule, active = well fitted curve in the direction sought with a large enough effect; inconclusive = small, poorly fitted or top-dose-only effect, or another doubt; inactive = no such curve, though single readings can be large; an effect the other way counts as inactive or inconclusive. Potency is read from the fitted curve at half-maximal effect.

For COc1ccc(C2C(C(=O)c3ccco3)=C(O)C(=O)N2CCOCCO)cc1OC (stereo not given) the results were BAZ2B inh inconclusive, HP1b binding inh -3%, JMJD2A Tudor inconclusive, GLS inhibitor -2% and G9a block inconclusive.
`Cc1cccc(N(CC(=O)NC2CCCC2)C(=O)CS(=O)CC(=O)Nc2ccc3c(c2)OCO3)c1C` (stereo not given) gave BAZ2B inh -11%, HP1b binding inh 33%, JMJD2A Tudor -12%[57.1 µM], GLS inhibitor 1% and G9a block 7.9µM*.
`Cn1cccc1C(=O)N1CCC[C@@]2(CCN(Cc3ccccc3)C2)C1` gave G9a block 8%[12.7 µM].
For Cc1ccc(CSc2nncn3c2cc2sccc23)cc1 the results were BAZ2B inh -3%, HP1b binding inh 33%, JMJD2A Tudor 3%, GLS inhibitor -8% and G9a block -1%[59 µM].
Screening Cc1ccc(C)c(OCC(=O)Nc2nonc2NC(=O)COc2cc(C)ccc2C)c1 returned BAZ2B inh inconclusive, HP1b binding inh 33%, JMJD2A Tudor -23%, GLS inhibitor -2% and G9a block 16µM*.
Screening Cn1c(/N=C/c2ccccc2[N+](=O)[O-])nc2ccccc21 returned BAZ2B inh 8%, HP1b binding inh 32%, JMJD2A Tudor -9%, GLS inhibitor 20% and G9a block 79µM*.
For CC(Sc1nnc(-c2cccnc2)n1N)C(=O)Nc1ccc2c(c1)OCCO2 (stereo not given) the results were BAZ2B inh -21%, HP1b binding inh 21%, JMJD2A Tudor -21%, GLS inhibitor 0% and G9a block 56µM*.
Cc1cc(C)c(NC(=O)Cn2c(=O)n(Cc3ccc(C(=O)NCc4ccco4)cc3)c(=O)c3sccc32)c(C)c1 was read as BAZ2B inh 50µM*, HP1b binding inh 63%, JMJD2A Tudor -4%, GLS inhibitor -26% and G9a block -9%[59 µM].
O=C(O)/C=C\C(=O)Nc1cc(O)ccc1[N+](=O)[O-] was read as BAZ2B inh -31%, HP1b binding inh 47%, JMJD2A Tudor -14%, GLS inhibitor -9% and G9a block inconclusive.
Screening Cc1cccn2c(=O)c3cc(C(=O)NCCN4CCOCC4)c(=N)n(CCCN4CCOCC4)c3nc12 returned BAZ2B inh -25%, HP1b binding inh inconclusive, JMJD2A Tudor -28%, GLS inhibitor -20% and G9a block 50µM*.
`CC(=O)Nc1ccc(-c2csc(NC(=O)CC(NC(C)=O)c3ccccc3)n2)cc1` (stereo not given) gave BAZ2B inh -3%, HP1b binding inh -18%, JMJD2A Tudor -13%, GLS inhibitor -5% and G9a block 45µM*.
CCOc1cccc2oc(-c3ccccc3Cl)cc(=O)c12 was read as G9a block 19%.
Screening CC1(OC(=O)CCc2ccccc2)C(=O)C=C2C=C3CCCN3C=C2C1=O (stereo not given) returned BAZ2B inh 56µM*, HP1b binding inh -9%, JMJD2A Tudor 56µM*, GLS inhibitor -20% and G9a block -39%[59 µM].
CN(C)c1ccc(/C(=N\O)C(F)(F)F)cc1 was read as BAZ2B inh 9%, HP1b binding inh -3%, JMJD2A Tudor -33%, GLS inhibitor 14% and G9a block -8%[59 µM].
For O=[N+]([O-])c1cccc(/C=N/N2CCN(Cc3ccccc3)CC2)c1 the results were BAZ2B inh 25µM*, HP1b binding inh -13%, JMJD2A Tudor inconclusive, GLS inhibitor -7% and G9a block inconclusive.
For Cc1ccc(CC(=O)Nc2ccncc2)cc1 the results were BAZ2B inh 15%, HP1b binding inh 46%, JMJD2A Tudor -23%, GLS inhibitor 0% and G9a block 50µM*.
For CCOc1ccc(-n2c(=O)c3sc4ccccc4c3n(Cc3cccc(C)c3)c2=O)cc1 the results were BAZ2B inh 24%, HP1b binding inh 73%, JMJD2A Tudor inconclusive, GLS inhibitor 3% and G9a block 42%[59 µM].
